40 compounds from PubChem BioAssay (Tox21) can be followed below.

Calls of active or inactive are those of the source. A call without a number means that no potency is given here. Calls come from the whole dose curve; as a rule, active = well fitted activation curve with a large enough effect in the repeat runs; inconclusive = weak or mixed curves; inactive = flat fitted curve, though single readings scatter.

The experiment is described as follows: A CellTox Green Cytotoxicity Assay to monitor cytotoxicity in HEK293 cells - 0 hour (AID 1224869). Note: nearly all actives have a fitted effect of over 50% in size. The note with it: CellTox Green fluorescence; series mostly up to 76.8 µM. The source says: National Center for Advancing Translational Sciences [NCATS]
NIH Chemical Genomics Center [NCGC]
U.S. Environmental Protection Agency [EPA]
National Institutes of Environmental Health Sciences [NIEHS]
National Toxicology Program [NTP]
Cell-based models are critical for drug discovery. Determining the natural cytotoxic effects resulting from test compounds is an essential research activity. A CellTox Green Cytotoxicity Assay to monitor cytotoxicity in real time of continues cell culture during 40 hours of the compound treatment was used to screen Tox21 10K library compounds in Hek293 cells. CellTox Green Cytotoxicity Assay is a nonlytic, homogeneous, biofluorescent method to measure cytotoxicity in cell culture after experimental manipulation. The assay system uses a proprietary asymmetric cyanine dye that is excluded from viable cells but preferentially stains the dead cell's DNA. […] Viable cells produce no appreciable increases in fluorescence. Therefore, the fluorescence signal produced by the binding interaction with dead cell DNA is proportional to cytotoxicity.
The mixture of Hek293 cell suspension and reagents were dispensed at 600cells/6 ul/well in 1536-well tissue culture treated black solid bottom plates using a Multidrop dispenser. After the assay plates were incubated at a 37 C/5% CO2 incubator for 5 hours, 23 nL of compounds dissolved in DMSO, positive and negative controls was transferred to the assay plate by a pintool work station. The plates were incubated at 37 C for 40 hours. The fluorescence intensity were measured at 0h, 8h, 16h, 24h, 32h and 40h time points using ViewLux plate reader during compound treatment.
Turning to `COCC(O)CO` (stereo not given), the Potency result was “inactive”.

As for `O=C(O)c1c(O)c(-c2ccccc2)nc2ccccc12`, the Potency result is “inactive”.

Take `CCCCC(CC)C(=O)OCCOCCOCCOCCOC(=O)C(CC)CCCC` (stereo not given): the Potency result is “inactive”.

In the case of `CCOC(=N)CC(=O)OCC`, the Potency entry was “inactive”.

For the compound `Fc1ccccc1[C@@H](F)COC1CCC(Nc2ncnc3[nH]ncc23)CC1` (stereo not given in full), the Potency result is “inactive”.

With `CCOC(=O)N1CCC(n2c(=O)[nH]c3cc(Cl)ccc32)CC1`, the Potency entry was “inactive”.

In the case of `C=CC(=O)NCOCC(C)C`, the Potency entry is “inactive”.

`Nc1ccc(S(=O)(=O)O)c(N)c1`: the Potency result was “inactive”.

As to `CCC(C)(C)C1CCC(O)CC1` (stereo not given), the Potency entry was “inactive”.

Turning to `CCOc1cc(N)c(Cl)cc1C(=O)NCC1CN(Cc2ccc(F)cc2)CCO1` (stereo not given), the Potency result is “inactive”.

Turning to `Cc1nc2ccccn2c(=O)c1CCN1CCC(C(=O)c2ccc(F)cc2)CC1`, the Potency entry is “inactive”.

In the case of `NC(=O)N(O)[C@@H]1C=C[C@H](Oc2cccc(Oc3ccc(F)cc3)c2)C1`, the Potency entry is “inactive”.

As for `CCCCCCCCCOC(C)=O`, the Potency entry is “inactive”.

Turning to `O=C(NCCCN1CCOCC1)c1ccc(Cl)cc1`, the Potency entry was “inactive”.

For `CC(COc1ccc(C(C)(C)C)cc1)OS(=O)OCCCl` (stereo not given), the Potency entry is “inactive”.

Turning to `NCC1CCCC(CN)C1` (stereo not given), the Potency entry is “inactive”.

For the compound `C[Si]1(C)O[Si](C)(C)O[Si](C)(C)O1`, the Potency result is “inactive”.

Turning to `O=C(c1ccc(O)cc1)c1ccc(Cl)cc1`, the Potency entry is “inactive”.

Turning to `CCCCC1C(=O)N(c2ccccc2)N(c2ccc(O)cc2)C1=O` (stereo not given), the Potency result is “inactive”.

`CC(C)C(=O)O`: the Potency entry was “inactive”.

Regarding `CCCc1c(OCCCOc2ccc(OCC(=O)O)cc2)ccc(C(C)=O)c1O`, the Potency result was “inactive”.

For the compound `CO[C@H]1O[C@H](CO)[C@@H](O)[C@H](O)[C@H]1O`, the Potency entry was “inactive”.

As for `O=C(Nc1ccc([N+](=O)[O-])cc1)Nc1ccc([N+](=O)[O-])cc1`, the Potency entry is “inactive”.

Take `COc1ccc([C@@H]2Sc3ccccc3NC(=O)[C@@H]2O)cc1`: the Potency result is “inactive”.

Turning to `C[N+](C)(C)CCOC(N)=O`, the Potency result was “inactive”.

Consider `N#C/C(=C1\SCC(c2ccccc2Cl)S1)n1ccnc1` (stereo not given), for which the Potency result is “inactive”.

As for `CCOC(=O)[C@@H](C)Oc1ccc(Oc2nc3ccc(Cl)cc3o2)cc1`, the Potency entry is “inactive”.

As to `Cc1cnc(C)c(C)n1`, the Potency result was “inactive”.

Turning to `CN(C)C(=O)Nc1ccc(Oc2ccc(Cl)cc2)cc1`, the Potency result was “inactive”.

For `NC(=O)Nc1ccc(Cl)cc1`, the Potency entry was “inactive”.

As to `C=C(C)C(=O)OCCOC(=O)CC(C)=O`, the Potency result is “inactive”.

Consider `C/C=C/C=C/CCCCCCCO`, for which the Potency result was “inactive”.

In the case of `C=CCNc1nc(NCC=C)nc(N2CCN(C(c3ccc(F)cc3)c3ccc(F)cc3)CC2)n1`, the Potency entry was “inactive”.

Regarding `CCCCCCCCCCCC[N+](C)(C)CC(=O)[O-]`, the Potency entry is “inactive”.

As to `CCOC(=O)CC(=O)C(=O)OCC`, the Potency result was “inactive”.

Regarding `CCN(CC)CCNC(=O)c1ccc(NC(C)=O)cc1`, the Potency entry was “inactive”.

With `CCC(=O)OC/C=C/c1ccccc1`, the Potency entry was “inactive”.

Consider `CC1CC(O)CC(C)(C)C1` (stereo not given), for which the Potency entry is “inactive”.

For the compound `CC(CCc1ccc2c(c1)OCO2)NN` (stereo not given), the Potency result is “inactive”.

Take `CCCCN(CCCC)C(=S)SSC(=S)N(CCCC)CCCC`: the Potency entry is “inactive”.
